Compound activity as filed in PubChem.
Only some compounds are listed: those with a hit (about 2.5% of all), similar ones and a draw of the others.
OPRK1 antag MB: blocks the human kappa opioid receptor, Maybridge compounds; P41145; OPRK1 cells, antagonist mode, fluorescence readout; inhibition, % at 9 µM; 16,000 compounds, 0.4% hits; in the data active means inhibition above about 50%
luminol inh ctr: counter-screen for Nox1 inhibitors: inhibitors of luminol chemiluminescence | HRP/luminol/H2O2 chemiluminescence counterscreen | inhibition, % at 6.7 µM | 16,000 compounds, 0.4% hits | AID 1823; further: reference of the scale not given here
NOTCH ag: NOTCH pathway agonism; activation, % at 2.5 µM; NOTCH signaling luciferase reporter cells, luminescence; 15,000 compounds, 0.4% hits; AID 434982; in the data active means activation above about 2.2%
Nox1 inhibitor: human Nox1 inhibition. inhibition, % at 6.7 µM. 16,000 compounds, 0.81% hits. HT29 cells, luminol chemiluminescence ROS. Q9Y5S8
Target sequence (Q9Y5S8 whole entry, looked up): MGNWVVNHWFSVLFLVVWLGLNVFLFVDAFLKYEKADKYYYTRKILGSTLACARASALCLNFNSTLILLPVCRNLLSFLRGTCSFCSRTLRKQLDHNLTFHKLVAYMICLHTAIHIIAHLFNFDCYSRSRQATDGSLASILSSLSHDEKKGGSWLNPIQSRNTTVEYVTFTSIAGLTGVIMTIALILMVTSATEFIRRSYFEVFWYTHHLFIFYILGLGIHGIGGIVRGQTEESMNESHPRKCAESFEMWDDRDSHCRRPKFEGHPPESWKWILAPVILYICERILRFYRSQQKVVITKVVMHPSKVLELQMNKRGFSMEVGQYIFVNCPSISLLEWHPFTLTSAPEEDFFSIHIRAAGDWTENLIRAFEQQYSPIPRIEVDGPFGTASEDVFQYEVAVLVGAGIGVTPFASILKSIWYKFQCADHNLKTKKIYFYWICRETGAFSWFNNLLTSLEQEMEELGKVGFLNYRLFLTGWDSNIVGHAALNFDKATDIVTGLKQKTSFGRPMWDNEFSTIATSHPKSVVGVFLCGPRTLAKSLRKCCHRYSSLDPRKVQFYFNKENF
PME-1 Maybridge: PME-1 (human) inhibition, Maybridge primary screen; recombinant PME-1, FP-Rh probe fluorescence polarization; inhibition, % at 9 µM; 16,000 compounds, 0.5% hits; in the data active means inhibition above about 30%
* marks the source's active call; other numbers are inactive results; / = no result shown. Unless noted, no stated cut-off is given here; in the data, active means inhibition above about 75%; inactive means the rest.

SMILES	OPRK1 antag MB	luminol inh ctr	NOTCH ag	Nox1 inhibitor	PME-1 Maybridge
Cn1c(-c2csc(-c3cccs3)n2)n[nH]c1=S	-9	51	0	14	2
Cc1cc(C(=O)NNC(=O)CSCc2cccc3ccccc23)no1	11	-6	2.8*	-8	4
CN(C)c1cc(NNS(=O)(=O)c2cccc(C(F)(F)F)c2)nc(N(C)C)c1C#N	11	80*	-1	66	6
S=c1[nH]nc(-c2cccc3ccccc23)n1-c1cccnc1	2	89*	-1	24	-1
O=C(NNC(=O)c1cccnc1Oc1ccccc1)c1cccnc1Oc1ccccc1	-16	-4	0	5	7
O=[N+]([O-])c1ccc(N2CCC(n3cccc3)CC2)cc1	-4	7	/	-12	1
O=[N+]([O-])c1ccc(N2CCc3ccccc32)cc1	65*	5	1	0	9
CCN(S(=O)(=O)c1cc(Cl)sc1Cl)S(=O)(=O)c1cc(Cl)sc1Cl	-8	-3	0	-55	1
c1ccc2c(c1)-c1ccccc1C2c1ccncc1	7	-7	2.3*	23	-10
Cc1sc(-c2ccccc2)nc1CC(=O)NNC(=O)c1cccc(OC(F)(F)F)c1	-10	4	2.5*	-47	-5
Cn1c(-c2ccccn2)n[nH]c1=S	-15	96*	0	-21	1
COc1ccccc1NNC(=O)c1cc(C(C)(C)C)nn1Cc1ccccc1	21	0	0	91*	7
CC(=O)c1csc(CS(=O)(=O)c2ccc(Cl)cc2)n1	-3	-2	0	-10	-1
CSc1sc(C(=O)NC(=O)Nc2ccc(Cl)cc2)c2c1-c1nocc1CC2	68*	-8	1	9	8
C/C(=N\OCC(=O)O/N=C(\N)COc1ccc(Cl)cc1Cl)c1ccc(Cl)cc1	32	-4	0	13	6
CCOC(=O)N/N=C/c1ccc(N(C)C)cc1Cl	-17	-1	1	-5	-1
O=C(O)COCC(=O)Nc1cnccn1	10	-5	0	-7	1
N#Cc1ccc(NC(=O)COCC(=O)O)cc1	3	-5	-1	17	5
CC(=O)Nc1ccc(NC(=O)c2ccccc2C(=O)O)cn1	10	-4	-1	-3	2
O=C(CSc1ccc(F)cc1)NC1Cc2ccccc2C1	6	-1	0	-62	3
Cc1cc2c(N)cccc2nn1	-1	6	-1	45	106*
COc1cccc(CC(=O)NNC(=O)c2ccc(-c3cccs3)s2)c1	-9	3	0	-9	-10
CN1c2ccccc2C(O)=C(C(=O)Nc2ccc(OC(F)(F)F)cc2)S1(=O)=O	4	-3	0	14	-14
O=C1NNC(c2ccccc2)C1c1ccccc1 (configuration not stated)	2	-3	0	-25	2
C=CCn1c(SCc2n[nH]c(=S)n2C)nnc1-c1ccccc1	12	82*	-1	4	6
SMILES	OPRK1 antag MB	luminol inh ctr	NOTCH ag	Nox1 inhibitor	PME-1 Maybridge
Cc1cc(C(=O)NNC(=O)Nc2ccc(Cl)cc2)no1	4	68	0	-40	2
Cc1ccc2c(c1)CCCN2C(=O)CC(=O)N1CCCc2cc(C)ccc21	5	77*	0	-6	8
Cc1nc2cccc(F)c2c(=O)[nH]1	7	1	0	-10	-5
CN(C)c1ccc2nsnc2c1[N+](=O)[O-]	2	11	0	38	3
Cn1c(CSc2ccccc2)n[nH]c1=S	-6	8	0	-9	-2
O=C(NNc1cccc(Cl)c1)c1cccnc1Oc1ccccc1	-21	100*	0	41	0
O=[N+]([O-])c1c(Sc2ccc(Cl)cc2)ccc2nsnc12	69*	-2	-1	43	7
O=C(Nc1ccc(Cl)cc1)Oc1ccccc1N1CCSCC1	8	4	0	92*	-2
Cc1cc(Br)c(NC(=S)NNc2ccccc2)c(Br)c1	13	7	0	100*	11
c1cc2c(cc1COCc1ccc3c(c1)CCO3)CCO2	18	-1	-1	-20	3
O=C(c1ccc(F)cc1)C1CCN(C(=O)c2ccc(-c3cccs3)s2)CC1	31	6	-1	-19	-8
COc1ccc(C(=O)NC(Nc2ccccn2)(C(F)(F)F)C(F)(F)F)cc1	12	-9	0	6	6
CC(=O)Nc1cccc(Oc2c(F)c(F)c(F)c(F)c2F)c1	4	3	0	-18	-1
FC(F)(F)c1ccc2c(c1)Nc1ccccc1S2	-6	10	/	102*	4
CC(=O)O/N=C(\C)c1nccs1	-2	-3	0	-17	1
S=c1[nH]nc(Cc2ccsc2)n1Cc1ccccc1	-6	93*	0	21	3
O=c1[nH][nH]c2cccc(F)c12	3	11	-1	79*	-1
C/C(=N\Oc1nc(-c2ccccc2)ns1)c1cccs1	2	2	0	-84	-18
CCOC(=O)c1cc(C(=O)OC)c(C)nc1N1CCC(NC2CCCCC2O)CC1 (configuration not stated)	92*	0	0	-30	0
CC(=O)OC1C[C@H](n2cc(C)c(=O)[nH]c2=O)O[C@@H]1COS(=O)(=O)c1ccc(C)cc1 (some centres not stated)	1	2	3.0*	-58	0
C=CCn1c(SCC(=O)NNC(=S)NC)nnc1-c1ccccc1	-20	89*	0	-11	7
O=C1C=C(I)C(=O)C=C1I	-6	2	0	86*	0
CC1CN(c2ccccc2OC(=O)Nc2ccc(OC(F)(F)F)cc2)CC(C)O1 (configuration not stated)	17	15	0	101*	-12
Cc1nc(-c2ccccc2)sc1C(=O)NNC(=O)c1cccc2ccccc12	2	6	0	-33	-1
CCOC(=O)C1CCN(C(=O)Nc2c(-c3ccccc3)noc2C)CC1	-1	0	2.7*	-16	-1
SMILES	OPRK1 antag MB	luminol inh ctr	NOTCH ag	Nox1 inhibitor	PME-1 Maybridge
CCC(C(=O)Nc1ccc(C(F)(F)F)cc1)c1ccccc1 (configuration not stated)	12	-3	0	16	-3
CSc1sc(C(=O)NNC(=O)Nc2ccc(Cl)cc2)c2c1C1(CCC2)SCCS1	-20	-2	0	11	-82
O=C1c2ccccc2C(=O)N1CNc1ccc(N2CCOCC2)cc1	-13	-4	0	98*	5
CCc1nc2ccccc2nc1N1CCN(C(=O)c2cccs2)CC1	-5	-5	0	-3	4
S=c1[nH]nc(Cc2ccccc2)n1Cc1ccccc1	-14	6	0	-9	1
FC(F)(F)c1cnc(NCCCNC(=S)Nc2cccnc2)c(Cl)c1	14	-3	2.8*	25	6
CCCCCC[n+]1ccccc1/C=C/c1ccc(N(C)C)cc1	72*	22	-1	-1	-17
Cc1ccc(N2C(=O)CCC2=O)cc1	6	-1	1	-28	6
N#Cc1c(N)sc2c1CCCCC2	1	1	1	-69	1
Cc1cc(S(=O)(=O)NNc2ncnc3c2cnn3C)c(C)cc1Cl	0	1	1	102*	0
CC(=O)c1csc(Nc2ccc(Cl)cc2)n1	6	3	2.2*	-27	5
